Data: PubChem BioAssay (NCATS)
Activity calls are given as the source filed them. Calls follow the shape of the dose curve; as a rule, active = well fitted curve in the direction sought with a large enough effect; inconclusive = small, poorly fitted or top-dose-only effect, or another doubt; inactive = no such curve, though single readings can be large or run the other way.

Experiment: Cellular Toxicity (caspase-3) HUV-EC-C (AID 656)
Settings: HUV-EC-C cells, caspase-3 activation (apoptosis), vehicle = 0, 100 µM tamoxifen = 100%; series mostly up to 92.2 µM
Source text: NIH Chemical Genomics Center [NCGC]
NIH Molecular Libraries Screening Centers Network [MLSCN]
National Institutes of Environmental Health Sciences [NIEHS]
National Toxicology Program [NTP]
We have developed a 1536-well cell-based assay for quantitative high throughput screening (qHTS) against a number of cell lines to determine in vitro caspase 3/7 of small molecules. This particular assay uses the HUV-EC-C cell line which is derived from normal human vascular endothelial cells.
NCGC Assay Protocol Summary:
The Caspase-Glo 3/7 assay (Promega) is a homogeneous method to measure caspase-3 and caspase-7 activities in cultured cells. The quantitation of caspase 3/7 activity is based on the cleavage of a peptide-aminoluciferin substrate. After caspase cleaves the substrate the free aminoluciferin is liberated and serves as the substrate of luciferase, which generates the light. The luminescent signal is proportional to amount of caspase 3/7 activity present.
Using the Caspase-Glo 3/7 assay, the amount of caspase 3/7 activity was measured in the HUV-EC-C cell line with complete culture medium following compound treatment for 16 hours. The assay was performed in opaque white 1536-well plates. In the screen, tamoxifen and doxorubicin were used as positive controls. Library compounds were measured for their ability to cause the activation of caspase 3/7 in the cell line, as reflected by an increase in luminescence signal, in a concentration-dependent manner. Data were normalized to the controls for basal activity (DMSO only) and 100% stimulation (100 uM tamoxifen). AC50 values were determined from concentration-response data modeled with the standard Hill equation.
qHTS protocol for caspase 3/7 assay in HUV-EC-C cell line
[Step] [Parameter] [Value] [Description]
1. Reagent; 5 uL; 1000 HUV-EC-C cells/well
2. Time; 5 hr; 37 °C incubation
4. Controls; 23 nL; Tamoxifen 0.23 uM to 100 uM & doxorubicin 7.0 pM to 100 uM
5. Time; 16 hr; 37 °C incubation
6. Reagent; 5 uL; Caspase-Glo 3/7 reagent
7. Time; 20 min; Room Temperature
8. Detection; Luminescence; Viewlux plate reader
Keywords: caspase 3/7, apoptosis, HUV-EC-C cell line, luminescence, NTPHTS, NTPHTS_NCGC, NIEHS, EPA, DSSTox, MLSMR, MLSCN, NIH Roadmap, qHTS, NCGC

Structure (SMILES) | outcome
C=C[C@H]1CN2CC[C@H]1C[C@@H]2[C@@H](O)c1ccnc2ccc(OC)cc12 | inactive
CCOc1ccccc1C(N)=O | inactive
COc1cc([C@H]2Oc3cc([C@H]4Oc5cc(O)cc(O)c5C(=O)[C@@H]4O)ccc3O[C@@H]2CO)ccc1O | inactive
Oc1c(Cl)cc(Cl)c(Cl)c1Cc1c(O)c(Cl)cc(Cl)c1Cl | inactive
Oc1ccc(Cl)cc1Cc1cc(Cl)ccc1O | inactive
CCCCC(CC)COC(=O)c1ccc(N(C)C)cc1 (stereo not given) | inactive
NC(=O)c1ccccc1O | inactive
C/C=C/c1ccc(O)c(OC)c1 | inactive
OC[C@H]1O[C@@H]2O[C@H]3[C@H](O)[C@@H](O)[C@@H](O[C@H]4[C@H](O)[C@@H](O)[C@@H](O[C@H]5[C@H](O)[C@@H](O)[C@@H](O[C@H]6[C@H](O)[C@@H](O)[C@@H](O[C@H]7[C@H](O)[C@@H](O)[C@@H](O[C@H]8[C@H](O)[C@@H](O)[C@@H](O[C@H]1[C@H](O)[C@H]2O)O[C@@H]8CO)O[C@@H]7CO)O[C@@H]6CO)O[C@@H]5CO)O[C@@H]4CO)O[C@@H]3CO | inactive
O=C(O)c1ccc(S(=O)(=O)N(Cl)Cl)cc1 | inactive
CCCN(CCC)S(=O)(=O)c1ccc(C(=O)O)cc1 | inactive
NCCNc1cccc2ccccc12 | inactive
COc1ccc(C(=O)c2ccccc2)c(O)c1 | inactive
CCOc1ccc(NC(C)=O)cc1 | inactive
COc1ccc(C(Cl)=C(c2ccc(OC)cc2)c2ccc(OC)cc2)cc1 | inactive
